HEK293 tox: qHTS of GLP-1 Receptor Inverse Agonists: Cytotox Screen; HEK293 cAMP-luciferase reporter cells, luminescence, 24 h; Potency, µM (highest dose often 38.3 µM), inactives show at the top dose activity change, negative = inhibition, usual class: inhibitors; actives 0.13% (n = 410,000);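 further: loss of luciferase light is scored as toxicity; potency means the concentration at half of the fitted maximal effect; on the % scale 0 is the no-effect control and ±100 the full control effect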
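Cells in DMEM/10% Nu serum/1% pen-strep, 1536-well format. Pre-incubated 12 h, dosed with 23 nL compound, incubated a further 24 h. Luciferase detection, 12 min at room temp, luminescence.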
GLP1R inv ag: qHTS of GLP-1 Receptor Inverse Agonists (Inhibition Mode); HEK293 GLP-1R CRE-luciferase, luminescence, 24 h; GLP-1R form is constitutively active; Potency, µM (highest dose often 38.3 µM), inactives show at the top dose activity change, negative = inhibition, actives largely listed as inhibitors; actives 1.6% (n = 410,000); AID 624417, 2012; further: potency means the concentration at half of the fitted maximal effect; on the % scale 0 is the no-effect control and ±100 the full control effect; nearly all actives have a fitted effect of over 55% in size
Target sequence (P43220 whole entry, looked up): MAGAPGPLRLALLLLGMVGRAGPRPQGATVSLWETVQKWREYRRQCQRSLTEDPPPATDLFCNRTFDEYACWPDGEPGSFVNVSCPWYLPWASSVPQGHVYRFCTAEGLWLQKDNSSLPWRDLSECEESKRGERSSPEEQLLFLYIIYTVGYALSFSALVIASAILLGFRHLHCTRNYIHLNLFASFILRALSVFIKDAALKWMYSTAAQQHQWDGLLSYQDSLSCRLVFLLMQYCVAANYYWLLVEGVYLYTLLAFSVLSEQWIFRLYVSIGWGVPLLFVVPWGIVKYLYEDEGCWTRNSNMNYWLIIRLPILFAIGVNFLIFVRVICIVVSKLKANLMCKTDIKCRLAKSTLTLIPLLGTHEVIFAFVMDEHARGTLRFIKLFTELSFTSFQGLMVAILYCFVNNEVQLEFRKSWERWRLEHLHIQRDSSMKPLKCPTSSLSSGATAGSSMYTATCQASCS
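Using stably transfected HEK293 (constitutively active GLP-1R, cAMP-luciferase reporter), compounds were incubated 24 hr and luciferase measured by luminescence.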
KCNH2 3.1 inh: qHTS for Inhibitors of KCHN2 3.1: Mutant qHTS. U2OS KCNH2 3.1, thallium flux FluxOr; active compounds read low. actives 0.95% (n = 340,000). AID 720553, 2013. activity change, % (tested at about 1.8 µM);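 active means maximum activity change below -70%; inconclusive means maximum activity change from -70% to -50%; inactive means maximum activity change above -50%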;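 further: thallium influx rate constant from kinetic fluorescence after stimulation buffer; on the % scale 0 is the no-effect control and ±100 the full control effect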
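Channel expression came from 3.1 mutant virus (1.77 x 10^8 /mL) applied to suspended U2OS cells for 4 h. Flux was tracked with FluxOr dye plus Red40 quencher, and kinetic rate constants normalized to controls.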
GLP-1R agonist: qHTS of GLP-1 Receptor Agonists | Glucagon-like peptide 1 receptor (Homo sapiens), P43220 | HEK293 GLP-1R CRE-luciferase, luminescence, 4-6 h; cells express a hypersensitive GLP-1R form | Potency, µM (titrated, usually from 45.6 µM), for inactives: at the top dose activation, hits mostly activators | actives 0.007% (n = 380,000); further: potency means the concentration at half of the fitted maximal effect; % of control where 0% means no effect
GLS inhibitor: qHTS for Inhibitors of Glutaminase (GLS). GLS enzymatic activity, qHTS titration. Potency, µM (top dose mostly 45.5 µM), for the others: at the top dose activity change, negative = inhibition, actives largely listed as inhibitors. Glutaminase kidney isoform, mitochondrial (Homo sapiens), O94925. actives 0.21% (n = 410,000); further: potency means the concentration at half of the fitted maximal effect; on the % scale 0 is the no-effect control and ±100 the full control effect
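Assay buffer: 45 mM KH2PO4 pH 8.2, 0.02% Tween-20. hKGA acts on L-glutamine (1 mM solution added); product glutamate is reported by an oxidase/peroxidase Amplex Red coupling, with fluorescence taken at baseline and 30 min.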
KCNH2 WT inh: qHTS for Inhibitors of KCHN2 3.1: Wildtype qHTS. Voltage-gated inwardly rectifying potassium channel KCNH2 (Homo sapiens), Q12809. U2OS, BacMam KCNH2, thallium flux FluxOr; active compounds read low. activity change, % at 1.84 µM. actives 0.37% (n = 340,000). AID 720551, 2013;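 active means maximum activity change below -70%; inconclusive means maximum activity change between -70% and -50%; inactive means maximum activity change above -50%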; further: on the % scale 0 is the no-effect control and ±100 the full control effect
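U2OS cells were transduced with wild-type KCNH2 virus (2.03 x 10^8 / mL) for 4 h at room temperature, then cultured overnight at 37 C. Thallium flux was read with FluxOr dye. Rate constants were normalized to DMSO controls.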
Starred values were filed as active, the others as inactive; ? = inconclusive; . = no result shown; ! = not active in a repeat. Most compounds without a hit are left out; they make up all but 2.8% or so of the library. Unless noted, the call rests on the fitted dose curve; in most records, active means well fitted curve in the direction sought with a large enough effect; inconclusive means small, poorly fitted or top-dose-only effect, or another doubt; inactive means no such curve, though single readings can be large; an effect the other way counts as inactive or inconclusive.

SMILES	HEK293 tox	GLP1R inv ag	KCNH2 3.1 inh	GLP-1R agonist	GLS inhibitor	KCNH2 WT inh
Cc1ccc(C)c(SCC(=O)NC(=O)Nc2ccc3c(c2)OCCO3)c1	-2%	1%	5	1%	4%	-79*
CC(=O)Nc1ccc(CN2CCC(CO)(CCOc3ccccc3)CC2)cc1	1%	-13%	?	3%	3%	52
CC1(C)C(=O)N(CCN2CCC(C(=O)c3ccc(F)cc3)CC2)c2ccccc21	3%	5%	-75*	-1%	-3%	17
Cc1ccc(C)c(Nc2cc(C)nc3ccccc23)c1	?	7.1µM*	-9	-6%	14%	33
Cc1ccc(SCC(=O)NC(=O)NC2CCCC2)c(C)c1	0%	-89%	13	30%	6%	1
CN(C)CCNC(=O)/C(=C/c1ccc(-c2cccc([N+](=O)[O-])c2)o1)NC(=O)c1ccccc1	?	?	-6	4%	9%	-13
C/C=C/c1ccc(OCCCCOc2ccc(OC)cc2)c(OC)c1	20%	?	11	8%	0%	-3
Cc1cc(C(=O)N[C@H](c2ccccc2)[C@@]2(C)C[C@@H]2[C@@H](C)C(=O)Nc2ccc3ccccc3c2)n(C)n1	-21%	10µM*	-17	11%	-1%	-13
Clc1ccc(/C=N/NC(=Nc2ccccc2)c2ccccn2)c(Cl)c1	10µM*	6%	3	3%	12%	-3
COc1ccc(S(=O)(=O)N2CCN(Cc3ccc4c(c3)OCO4)CC2)cc1OC	6%	-4%	.	1%	-4%	.
CCc1ccc(/C=C/C(=O)C2C(=O)c3ccccc3C2=O)cc1	0%	-1%	4	-15%	10%	-2
CCOC(=O)C1Nc2ccc(C(=O)O)cc2C2C=CCC12 (configuration not stated)	-12%	-27%	-5	4%	3.2µM*	-13
CCOC(=O)c1c(CSc2ccccc2)n(C)c2cc(Br)c(OCC(O)CNC(CO)(CO)CO)cc12 (configuration not stated)	?	8.9µM*	-18	0%	3%	-20
CC(C)c1ccc(NC(=S)NN(c2ccccc2)c2ccccc2)cc1	?	5.6µM*	-26	-1%	17%	-9
c1ccc(CNCCC(Cc2ccccc2)c2ccco2)cc1 (configuration not stated)	?	8.9µM*	-34	-6%	6%	18
Cc1ccc(S(=O)(=O)N2CCN(CC(=O)N/N=C/C=C/c3ccccc3)CC2)cc1	-1%	-23%	-75*	-11%	5%	-5
COc1ccc(N2CCN(CCCn3ccc(NC(=O)OCc4ccccc4)nc3=O)CC2)cc1	-2%	-8%	?	-5%	31%	6
Cc1ccccc1-c1nc(CN2CCC(C(=O)NCCc3ccccc3)CC2)c(C)o1	-9%	-8%	.	.	-4%	.
O=Cc1s/c(=N\S(=O)(=O)c2ccccc2)n(CCCCl)c1Cl	?	2.8µM*	-30	-5%	-9%	-12
CC(C)(C)OC(=O)[C@H](Cc1ccccc1)NC(=O)c1nc[nH]c1C(=O)NCc1ccccc1	0%	?	-107*	7%	-12%	0
CCOc1ccc(C(=O)N2CCN(CCc3ccccc3)CC2)cc1OCC	8%	-6%	-90*	-2%	-3%	-30
COc1ccc(CN2C3CCCC2CC(NC(=O)Nc2ccccc2)C3)cc1 (configuration not stated)	-8%	?	-40	-6%	-3%	-36
Cc1cccc(N2CCN(CCCNc3ncnc4onc(-c5ccc(Cl)cc5)c34)CC2C)c1 (configuration not stated)	1%	1%	.	1%	4%	.
Cc1cccc(-c2nc(CN3CCCC(C(=O)NC4CCCC4)C3)c(C)o2)c1 (configuration not stated)	-9%	0%	-82*	5%	3%	38
S=C(Nc1ccccc1)N1CCCCCC1	-10%	-3%	-1	-11%	19%	12
SMILES	HEK293 tox	GLP1R inv ag	KCNH2 3.1 inh	GLP-1R agonist	GLS inhibitor	KCNH2 WT inh
CC(C)Oc1ccc(C(=O)Nc2nc3ccccc3[nH]2)cc1	-2%	1.1µM*	3	1%	-12%	2
COc1ccccc1CCN1C(=S)NC(C)(C)CC1(C)O (configuration not stated)	?	?	3	3%	5%	0
O=C(c1ccc(OC2CCN(CCc3ccccc3)CC2)cc1)N1CCCC(CO)C1 (configuration not stated)	-9%	1%	?	-3%	1%	-14
COc1ccc(CNCCC(c2ccc(OC(C)C)cc2)c2ccccc2OC)cc1 (configuration not stated)	?	5.6µM*	17	0%	3%	.
COc1ccc(N2CC(C(=O)Nc3ccc(N4CCOCC4)cc3)CC2=O)cc1 (configuration not stated)	-16%	-8%	11	-9%	35%	4
COc1cccc(NC(=O)CN(C)C(=O)Cc2ccc3c(c2)CCC3)c1	-15%	?	5	2%	0%	-5
Cc1cc(C)c(OCC(=O)N(Cc2ccc(N(C)C)cc2)Cc2ccco2)c(C)c1	-6%	?	.	.	5%	.
Cc1cccc(Cn2cc(S(=O)(=O)c3ccccc3)c(=O)c3cc(F)c(N4CCOCC4)cc32)c1	-4%	-3%	.	.	0%	.
O=C(Nc1ccc(/C=C/c2nc3ccccc3o2)cc1)c1c(F)cccc1F	0%	?	18	-30%	0%	13
CCNC(=O)C1(C)CCCN(C(=O)c2ccc(C(F)(F)F)nc2C)C1 (configuration not stated)	7%	17%	.	7%	2%	.
COc1ccc(CN2C3CCCC2CC(NC(=O)Nc2cccc(C)c2)C3)cc1 (configuration not stated)	-13%	?	-114*	5%	28%	-87*
COc1ccc(CN2CCC(n3nccc3NC(=O)CCc3ccccc3)CC2)c(C)c1C	-1%	4%	-81*	4%	1%	0
N#Cc1cccc(NC(=O)Cn2nc(Cc3ccncc3)c3ccccc3c2=O)c1	-2%	-2%	.	.	-15%	.
Cc1ccc(-c2nc3ccccc3[nH]2)cc1NC(=O)COc1ccccc1[N+](=O)[O-]	?	?	.	.	-5%	.
COc1cccc(C2CC(c3ccc(Br)cc3)=NN2C(=O)c2ccncc2)c1OC (configuration not stated)	-9%	10µM*	-10	16%	-3%	6

Bioassay records as filed in PubChem BioAssay.
